According to PubChem BioAssay (NCATS):
Results filed as inconclusive are left out. The source made the active and inactive calls. Unless noted, the call rests on the fitted dose curve; in most records, active means well fitted curve in either direction with a large enough effect (not every such curve was filed as active); inconclusive means small, poorly fitted or top-dose-only effect, or another doubt; inactive means flat fitted curve, though single readings scatter.

Columns and labels:
[1] = target: Lysosomal acid glucosylceramidase (Homo sapiens) (UniProt P04062); experiment: Glucocerebrosidase-p2 (AID 348; in the data active means potency below about 10 µM; further: potency means the concentration at half of the fitted maximal effect); conditions: purified GBA, blue fluorogenic substrate, 40 min
Lysosomal acid glucosylceramidase (Homo sapiens), sequence (P04062 whole entry, looked up): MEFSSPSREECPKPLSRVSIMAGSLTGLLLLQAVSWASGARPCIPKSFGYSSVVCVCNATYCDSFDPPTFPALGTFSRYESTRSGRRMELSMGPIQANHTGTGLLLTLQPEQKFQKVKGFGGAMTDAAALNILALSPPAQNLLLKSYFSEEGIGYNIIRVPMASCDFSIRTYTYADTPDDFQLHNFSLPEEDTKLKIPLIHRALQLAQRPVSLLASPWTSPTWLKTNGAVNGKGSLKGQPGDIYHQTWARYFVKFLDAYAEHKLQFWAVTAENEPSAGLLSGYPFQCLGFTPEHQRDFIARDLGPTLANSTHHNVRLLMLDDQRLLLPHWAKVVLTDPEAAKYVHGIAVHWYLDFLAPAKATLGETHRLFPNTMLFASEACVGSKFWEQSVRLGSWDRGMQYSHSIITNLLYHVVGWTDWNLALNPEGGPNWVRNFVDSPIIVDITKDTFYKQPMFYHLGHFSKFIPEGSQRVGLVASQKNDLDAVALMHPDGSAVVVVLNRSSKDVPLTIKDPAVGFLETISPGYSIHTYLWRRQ
How it was run: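 Compounds titrated from 0.6 nM upwards against 0.2 nM enzyme in pH 5.9 citric acid/KH2PO4, taurocholate, tween-20; blue fluorogenic substrate 80 uM, 40 min room temperature, stopped and read Ex 365/Em 440 for AC50.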

[2] = AP1 Signaling Pathway (AID 357); conditions: ME-180 AP-1-bla reporter, EGF-induced, beta-lactamase ratio, 5 h; at 7.69 µM (top of the series) unless noted; further: on the % scale 0 is the no-effect control and ±100 the full control effect
How it was run: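 Titration-series screen for positive or negative modulators of EC50 EGF-induced signaling in ME-180 cells carrying an AP-1-driven beta-lactamase reporter. After 5 hours at 37 degrees Celsius, CCF4 460nm/530nm emission ratio gave %Activity; AC50 values derived.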

[3] = target: Cytochrome P450 1A2 (Homo sapiens) (UniProt P05177); experiment: p450-cyp1a2 (AID 410; calls by dose curve; further: potency means the concentration at half of the fitted maximal effect;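 on activity change, negative = inhibition: -100% = full effect of reference inhibitor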); conditions: recombinant CYP1A2, luciferin-ME demethylation, luminescence; series mostly up to 57 µM
Cytochrome P450 1A2 (Homo sapiens), sequence (P05177 whole entry, looked up): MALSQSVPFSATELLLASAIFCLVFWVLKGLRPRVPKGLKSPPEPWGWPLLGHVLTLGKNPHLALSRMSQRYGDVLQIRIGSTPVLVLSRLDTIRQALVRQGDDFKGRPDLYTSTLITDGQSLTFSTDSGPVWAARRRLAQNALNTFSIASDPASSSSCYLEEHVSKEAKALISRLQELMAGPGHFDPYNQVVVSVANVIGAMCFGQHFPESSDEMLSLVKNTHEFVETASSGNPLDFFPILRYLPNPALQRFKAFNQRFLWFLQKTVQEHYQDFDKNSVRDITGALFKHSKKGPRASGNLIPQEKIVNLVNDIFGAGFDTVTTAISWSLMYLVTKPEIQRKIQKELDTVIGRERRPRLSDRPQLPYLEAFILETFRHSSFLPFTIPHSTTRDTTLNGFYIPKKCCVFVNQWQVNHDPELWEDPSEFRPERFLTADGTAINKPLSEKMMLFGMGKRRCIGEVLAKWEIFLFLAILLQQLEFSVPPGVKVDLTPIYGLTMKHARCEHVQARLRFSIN
How it was run: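 Luminescent readout of luciferin formed from Luciferin-ME by human CYP1A2; data normalized against complete inhibition by 57 uM furafylline. Enzyme 20nM, substrate 100uM at Km, 100mM KPO4 buffer, 60 min reaction at room temperature.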

[4] = NFAT Signaling Pathway (AID 444); conditions: Jurkat NFAT-bla M1, carbachol, beta-lactamase ratio, 5 h; at 7.69 µM (top of the series) unless noted;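 further: carbachol stimulus at about its EC50 of 1 µM final; on the % scale 0 is the no-effect control and ±100 the full control effect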
How it was run: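 Jurkat cells carrying an NFAT-driven β-lactamase reporter and co-transfected muscarinic M1 receptor were treated with compound plus carbachol (1 uM final, an EC50 level) for 5 h at 37 °C. CCF4 loading followed for 1 h at RT; 460/530 nm ratio gave %activity.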

[5] = target: Glucocorticoid receptor (Homo sapiens) (UniProt P04150); experiment: GR-EFC Redistribution (AID 451; calls by dose curve; further: potency means the concentration at half of the fitted maximal effect); conditions: CHO-K1 GR-EFC translocation, beta-gal luminescence, 2 h
Glucocorticoid receptor (Homo sapiens), sequence (P04150 whole entry, looked up, the tested form may be a part): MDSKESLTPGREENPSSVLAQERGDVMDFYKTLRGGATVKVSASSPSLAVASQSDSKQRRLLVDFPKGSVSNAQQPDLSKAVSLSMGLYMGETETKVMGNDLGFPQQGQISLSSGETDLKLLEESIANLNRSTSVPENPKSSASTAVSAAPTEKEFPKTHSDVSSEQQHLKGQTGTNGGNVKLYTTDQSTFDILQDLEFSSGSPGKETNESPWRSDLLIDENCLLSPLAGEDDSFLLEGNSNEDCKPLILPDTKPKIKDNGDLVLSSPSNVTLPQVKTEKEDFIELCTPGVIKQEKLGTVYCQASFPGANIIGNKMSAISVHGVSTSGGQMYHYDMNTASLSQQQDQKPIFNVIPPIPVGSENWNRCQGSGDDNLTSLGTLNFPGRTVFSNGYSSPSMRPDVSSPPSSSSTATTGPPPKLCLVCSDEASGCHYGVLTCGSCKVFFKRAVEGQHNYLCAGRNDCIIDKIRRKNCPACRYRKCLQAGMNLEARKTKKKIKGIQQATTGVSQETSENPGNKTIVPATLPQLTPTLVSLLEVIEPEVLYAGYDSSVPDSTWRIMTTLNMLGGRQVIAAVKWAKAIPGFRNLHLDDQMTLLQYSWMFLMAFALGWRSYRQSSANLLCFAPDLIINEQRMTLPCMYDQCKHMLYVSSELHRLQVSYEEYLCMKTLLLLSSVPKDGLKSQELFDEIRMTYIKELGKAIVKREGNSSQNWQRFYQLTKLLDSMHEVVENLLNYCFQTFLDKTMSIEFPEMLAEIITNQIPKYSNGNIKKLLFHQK
How it was run: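 CHO-K1 cells stably expressing nuclear-localized β-gal enzyme acceptor and GR fused C-terminally to the enzyme donor fragment; ligand-driven nuclear translocation restores β-gal by complementation. Compounds titrated up to 46 uM final, 2 h at 37 °C; luminescence read.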

[6] = target: Mitogen-activated protein kinase 10 (Mus musculus) (UniProt Q61831); experiment: JNK3 AlphaScreen Assay (AID 530); conditions: JNK3 lysate, c-Jun phosphorylation; series mostly up to 57.1 µM;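 further: kinase came from lysate of stimulated human HepG2 cells; signal reports phosphorylation of biotinylated GST-cJun 1-79 at Ser73 with 10 µM ATP; on the % scale 0 is the no-effect control and ±100 the full control effect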
How it was run: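 Inhibitors reduce antibody binding to phosphorylated biotin-cJun, lowering AlphaScreen luminescence. Lysates from HepG2 cells pre-activated by IL-1beta plus TNF-alpha supplied JNK3; compounds were titrated.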

[7] = target: 3',5'-cyclic-AMP phosphodiesterase 4B (Homo sapiens) (UniProt Q07343); experiment: qHTS Assay for Inhibitors of PDE-IV (AID 607; active means well fitted activation curve with a large enough effect in the main read-out, with a control signal flat, not every such curve was filed as active; further: % of control where 0% means no effect); conditions: HEK293 ACTOne CNG channel cells, membrane potential fluorescence; series mostly up to 22.9 µM
3',5'-cyclic-AMP phosphodiesterase 4B (Homo sapiens), sequence (Q07343 whole entry, looked up): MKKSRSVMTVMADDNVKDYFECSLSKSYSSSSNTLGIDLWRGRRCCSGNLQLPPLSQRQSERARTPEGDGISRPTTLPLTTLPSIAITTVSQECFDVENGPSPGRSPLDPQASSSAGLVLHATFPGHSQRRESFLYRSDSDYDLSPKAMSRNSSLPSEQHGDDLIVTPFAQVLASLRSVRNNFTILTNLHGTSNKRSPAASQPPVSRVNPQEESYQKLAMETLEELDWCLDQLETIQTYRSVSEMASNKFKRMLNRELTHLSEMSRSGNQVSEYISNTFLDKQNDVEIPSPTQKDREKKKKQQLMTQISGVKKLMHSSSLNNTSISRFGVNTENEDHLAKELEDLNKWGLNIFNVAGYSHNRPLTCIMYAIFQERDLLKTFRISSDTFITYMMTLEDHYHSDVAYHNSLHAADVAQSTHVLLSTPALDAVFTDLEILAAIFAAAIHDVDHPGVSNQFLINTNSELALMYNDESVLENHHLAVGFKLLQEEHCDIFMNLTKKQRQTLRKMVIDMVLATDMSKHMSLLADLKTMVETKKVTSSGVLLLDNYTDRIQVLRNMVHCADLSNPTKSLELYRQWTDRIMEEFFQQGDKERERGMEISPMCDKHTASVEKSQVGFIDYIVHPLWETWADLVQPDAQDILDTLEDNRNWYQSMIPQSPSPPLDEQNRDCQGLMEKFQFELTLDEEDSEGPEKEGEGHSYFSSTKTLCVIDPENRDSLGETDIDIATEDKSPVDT
How it was run: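 HEK293 ACTOne cells with CNG channel (1000/well), endogenous PDE4; membrane potential dye, compounds up to 22.9 uM final. Fluorescence Ex 535/Em 590; RO 20-1724 (100 uM final) as reference.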

[8] = target: Cytochrome P450 3A4 (Homo sapiens) (UniProt P08684); experiment: qHTS Assay for Activators of Cytochrome P450 3A4 (AID 885; active means well fitted curve in the direction sought with a large enough effect; an effect the other way counts as inactive or inconclusive; further: nearly all actives have a fitted effect of over 65% in size; further: potency means the concentration at half of the fitted maximal effect); conditions: recombinant CYP3A4, Luciferin-PPXE luminescence, 60 min; series mostly up to 57.1 µM
Cytochrome P450 3A4 (Homo sapiens), sequence (P08684 whole entry, looked up): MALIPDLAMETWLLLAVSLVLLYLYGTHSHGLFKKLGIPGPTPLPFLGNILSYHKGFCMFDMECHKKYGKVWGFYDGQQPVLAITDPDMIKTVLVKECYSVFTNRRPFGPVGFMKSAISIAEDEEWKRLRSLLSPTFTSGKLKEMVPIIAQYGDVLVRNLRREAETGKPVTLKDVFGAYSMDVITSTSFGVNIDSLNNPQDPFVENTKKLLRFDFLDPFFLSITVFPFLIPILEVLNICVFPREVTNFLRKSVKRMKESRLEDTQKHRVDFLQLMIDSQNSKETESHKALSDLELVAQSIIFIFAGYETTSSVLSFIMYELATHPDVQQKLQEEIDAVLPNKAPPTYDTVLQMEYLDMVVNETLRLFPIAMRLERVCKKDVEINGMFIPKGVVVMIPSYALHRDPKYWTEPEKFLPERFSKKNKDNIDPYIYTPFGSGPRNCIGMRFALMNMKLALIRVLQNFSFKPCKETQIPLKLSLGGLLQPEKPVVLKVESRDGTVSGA
How it was run: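 Human CYP3A4 (20 nM) with Luciferin-PPXE at 25 uM (its KM) in 200 mM KPO4; 10 min compound preincubation, then NADPH regeneration and 60 min reaction at RT. Luciferin read by luminescence; normalized to 57 uM ketoconazole full inhibition.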

[9] = qHTS Assay for Lipid Storage Modulators (AID 1519; calls by dose curve); conditions: Drosophila S3 cells, BODIPY lipid droplet/cell ratio, laser cytometry, cells loaded with oleic acid; for activity change, negative = inhibition: at 57.5 µM (top of the series)
How it was run: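 Cells seeded at 5,000 per well were treated with compounds over a concentration series and loaded with oleic acid (400 uM, as added). Lipid droplet fluorescence (488 nm excitation, 500-530 nm channel) was read by laser-scanning cytometry and normalized to 20 uM Triacsin C.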

[10] = Primary qHTS for small molecule stabilizers of the endoplasmic reticulum resident proteome: Secreted ER Calcium Modulated Protein (SERCaMP) assay (AID 1508630; active means well fitted curve in the direction sought with a large enough effect; an effect the other way counts as inactive or inconclusive; further: on the % scale 0 is the no-effect control and ±100 the full control effect); conditions: SH-SY5Y GLuc-SERCaMP (Gaussia luciferase released on ER calcium loss) secretion, thapsigargin, luminescence; series mostly up to 38.4 µM
How it was run: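 GLuc-SERCaMP-expressing SH-SY5Y cells, pretreated 16 h with compound, are challenged with thapsigargin to empty ER calcium stores; after 4 h, coelenterazine is added directly to the medium and luminescence is imaged.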

[11] = Stat Signaling Pathway (AID 446); conditions: ME-180 SIE beta-lactamase reporter, IL-6 stimulated, 5 h; at 7.69 µM (top of the series) unless noted
How it was run: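 ME-180 cells carrying a SIE-driven beta-lactamase reporter are stimulated with 40 pM IL-6 for 5 h at 37C in the presence of compound. The 460/530 nm FRET substrate ratio is read after 2.5 h at RT. Data are normalised to 300 pM IL-6 and to 125 nM JAK inhibitor controls.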

[12] = target: Glucocorticoid receptor (Homo sapiens) (UniProt P04150); experiment: GR-GFP Redistribution (AID 450;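 active means compounds whose dose series gives a full or clear partial fitted curve of increased nuclear translocation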; further: potency means the concentration at half of the fitted maximal effect); conditions: U2OS GR-GFP nuclear translocation, laser cytometry, 2 h
[13] = target: Cytochrome P450 3A4 (Homo sapiens) (UniProt P08684); experiment: qHTS Assay for Inhibitors and Substrates of Cytochrome P450 3A4 (AID 884; active means well fitted curve in the direction sought with a large enough effect; an effect the other way counts as inactive or inconclusive; further: nearly all actives have a fitted effect of over 50% in size; further: potency means the concentration at half of the fitted maximal effect); conditions: recombinant CYP3A4, Luciferin-PPXE luminescence; series mostly up to 57.1 µM
How it was run: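 20 nM human CYP3A4 with 25 uM Luciferin-PPXE (at KM) in 200 mM KPO4, preincubated 10 min with compound; NADPH regeneration started a 60 min RT reaction. Luciferin detected by luminescence, normalized to 57 uM ketoconazole as full inhibition.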

[14] = measured here: cell count channel max response
[15] = measured here: lipid channel max response

COc1ccc(C(=O)N2CCC3(CC2)CN(C(=O)Nc2cccc(C#N)c2)C3)cc1
inactive: Potency [1] > 11.4 µM | activity change, negative = inhibition [2] -3.72% | Potency [3] | activity change, negative = inhibition [4] 16.2% | Potency [5] > 46 µM | outcome [6] | Potency [7] | Potency [8] | activity change, negative = inhibition [9] 6.5% | Potency [10]
13.9%: max response [9, 14]
18.3%: max response [9, 15]

Cn1cccc1C(=O)N1CCC[C@@]2(CCN(c3ccccc3)C2)C1
active: Potency [3] 12.6 µM
15.8%: max response [9, 14]
inactive: Potency [1] > 11.4 µM | activity change, negative = inhibition [2] -3.25% | activity change, negative = inhibition [4] -15.1% | activity, negative = inhibition [11] -10.8% | Potency [5] > 46 µM | Potency [7] | Potency [8] | activity change, negative = inhibition [9] -1.47% | Potency [10]
17.2%: max response [9, 15]

O=C(Nc1ccccc1)N1CCC2(CC1)CCN(C(=O)c1ccncc1)CC2
12.3%: max response [9, 14]
inactive: Potency [1] > 11.4 µM | activity change, negative = inhibition [2] -8.86% | activity change, negative = inhibition [4] -7.39% | activity, negative = inhibition [11] 2.23% | Potency [5] > 46 µM | outcome [6] | Potency [7] | activity change, negative = inhibition [9] 7.6% | Potency [10]
27.7%: max response [9, 15]

Cc1noc(C)c1C(=O)N1CCC2(CCN(Cc3cc(C(F)(F)F)cc(C(F)(F)F)c3)CC2)CC1
-1.09%: max response [9, 15]
inactive: Potency [1] > 11.4 µM | activity change, negative = inhibition [2] -3.69% | Potency [3] | activity change, negative = inhibition [4] -22.4% | activity, negative = inhibition [11] -0.996% | Potency [5] > 46 µM | Potency [7] | activity change, negative = inhibition [9] 2.45% | Potency [10]
-5.2%: max response [9, 14]

O=C(Nc1ccccc1)N1CCC2(CC1)CCN(S(=O)(=O)c1ccccc1)CC2
inactive: Potency [1] > 11.4 µM | activity change, negative = inhibition [2] -0.036% | activity change, negative = inhibition [4] 21.1% | Potency [5] > 46 µM | outcome [6] | Potency [7] | Potency [8] | activity change, negative = inhibition [9] 3.55% | Potency [10]
-0.439%: max response [9, 14]
active: Potency [3] 7.94 µM
7.34%: max response [9, 15]

N#CCCn1c(=O)c(-c2cccs2)nc2cnc(OCc3ccccc3)nc21
active: Potency [3] 3.98 µM
0.666%: max response [9, 14]
1.75%: max response [9, 15]
inactive: Potency [1] > 11.4 µM | activity change, negative = inhibition [2] 9.62% | activity change, negative = inhibition [4] 6.28% | Potency [12] > 9.22 µM | Potency [5] > 46 µM | outcome [6] | Potency [7] | activity change, negative = inhibition [9] -2.65% | Potency [10]

O=C(c1ccncc1)N1CCC2(CC1)CCN(c1cccc(-c3ccccc3)c1)CC2
inactive: Potency [1] > 11.4 µM | activity change, negative = inhibition [2] -1.52% | activity change, negative = inhibition [4] 4.67% | activity, negative = inhibition [11] -12.5% | Potency [5] > 46 µM | Potency [7] | activity change, negative = inhibition [9] 1.19% | Potency [10]
21.6%: max response [9, 15]
19.1%: max response [9, 14]
active: Potency [3] 20 µM

O=C(c1ccncc1)N1CCC2(CC1)CN(c1cccc(-c3ccccc3)c1)C2
active: Potency [3] 15.8 µM | Potency [13] 7.94 µM
inactive: Potency [1] > 11.4 µM | activity change, negative = inhibition [2] -2.83% | activity change, negative = inhibition [4] 7.15% | Potency [5] > 46 µM | Potency [7] | Potency [8] | activity change, negative = inhibition [9] -2.24% | Potency [10]
11.3%: max response [9, 15]
13.1%: max response [9, 14]

O=c1c(-c2cc(F)cc(F)c2)nc2cnc(N3CCOCC3)nc2n1C1CC1
11.7%: max response [9, 15]
9.59%: max response [9, 14]
inactive: Potency [1] > 11.4 µM | activity change, negative = inhibition [2] 7.91% | activity change, negative = inhibition [4] 6.75% | Potency [12] > 9.22 µM | Potency [5] > 46 µM | outcome [6] | activity change, negative = inhibition [9] 0.7% | Potency [10]
active: Potency [3] 1 µM

O=C(c1cccc(F)c1)N1CCC2(CCCN(c3ncccn3)C2)CC1
inactive: Potency [1] > 11.4 µM | activity change, negative = inhibition [2] 4.38% | activity change, negative = inhibition [4] -6.9% | activity, negative = inhibition [11] -4.43% | Potency [5] > 46 µM | outcome [6] | activity change, negative = inhibition [9] 3.73% | Potency [10]
active: Potency [3] 25.1 µM
1%: max response [9, 14]
9.03%: max response [9, 15]

Cn1cc(-c2nc3cnc(Oc4cccc(Cl)c4)nc3n(CCC#N)c2=O)c2ccccc21
active: Potency [3] 2.51 µM
6.76%: max response [9, 14]
0.937%: max response [9, 15]
inactive: Potency [1] > 11.4 µM | activity change, negative = inhibition [2] 0.05% | activity change, negative = inhibition [4] 21.5% | Potency [12] > 9.22 µM | Potency [5] > 46 µM | Potency [7] | Potency [8] | activity change, negative = inhibition [9] -7.95% | Potency [10]

Cn1cccc1C(=O)N1CCC2(CC1)CCN(c1ccccc1)CC2
inactive: Potency [1] > 11.4 µM | activity change, negative = inhibition [2] -11.3% | activity change, negative = inhibition [4] 20.8% | activity, negative = inhibition [11] -1.51% | Potency [5] > 46 µM | Potency [7] | Potency [13] | activity change, negative = inhibition [9] 5.03% | Potency [10]
active: Potency [3] 12.6 µM | Potency [8] 15.8 µM
16.6%: max response [9, 15]
9.38%: max response [9, 14]

Cn1cccc1C(=O)N1CCC2(CCCN(c3ccccc3)C2)CC1
7.11%: max response [9, 15]
active: Potency [3] 10 µM
inactive: Potency [1] > 11.4 µM | activity change, negative = inhibition [2] -3.96% | activity change, negative = inhibition [4] 5.63% | activity, negative = inhibition [11] -6.3% | Potency [5] > 46 µM | Potency [7] | Potency [8] | activity change, negative = inhibition [9] 1.89% | Potency [10]
1.38%: max response [9, 14]

CC(=O)N1CCC2(CC1)CN(c1ccccn1)C2
3.77%: max response [9, 14]
14.1%: max response [9, 15]
inactive: Potency [1] > 11.4 µM | activity change, negative = inhibition [2] -8.91% | Potency [3] | activity change, negative = inhibition [4] 6.27% | activity, negative = inhibition [11] -0.186% | Potency [5] > 46 µM | Potency [7] | activity change, negative = inhibition [9] 7.33% | Potency [10]

CS(=O)(=O)N1CCC2(CC1)CN(c1ccncc1)C2
-19.4%: max response [9, 14]
-21.8%: max response [9, 15]
inactive: Potency [1] > 11.4 µM | activity change, negative = inhibition [2] -2.13% | Potency [3] | activity change, negative = inhibition [4] -17.7% | activity, negative = inhibition [11] -0.0709% | outcome [6] | Potency [7] | activity change, negative = inhibition [9] 4.12% | Potency [10]
